Test results from PubChem BioAssay (Tox21).
Where “and” joins values, the source holds several entries; their conditions need not be identical. Equal values may be shown once. Results filed as inconclusive are left out. Calls of active or inactive are those of the source. Unless noted, the call rests on the fitted dose curve; in most records, active means well fitted curve in the direction sought with a large enough effect in the repeat runs; inconclusive means weak or mixed curves; inactive means no such curve, though single readings can be large; an effect the other way counts as inactive or inconclusive.

Columns and labels:
[1] = qHTS assay to identify small molecule agonists of the hypoxia (HIF-1) signaling pathway - cell viability counter screen (AID 1224844; calls by dose curve; further: nearly all actives have a fitted effect of over 50% in size)
Outline: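 HRE-bla ME-180 cells, 2,000/well in 0.5% dialyzed FBS medium, treated 17 h at 37C with compounds. Viability read in the same wells as the bla reporter, by CellTiter-Glo luminescence after 30 min at room temperature.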

[2] = qHTS assay to identify small molecule agonists of H2AX (AID 1224845; active means well fitted activation curve with a large enough effect in the signal ratio in the repeat runs, not every such curve was filed as active; the % refers to the signal ratio)
Outline: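 Wild-type CHO-K1 cells plated overnight, then exposed 3 hr at 37C to compounds at 15 concentrations (0.76% DMSO). Lysed, then HTRF anti-pH2AX(S139)-cryptate/anti-H2AX-d2 detection after 24 hr at room temperature; emissions 665 and 620 nm.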

[3] = qHTS assay to identify small molecule agonists of the hypoxia (HIF-1) signaling pathway (AID 1224846; active means well fitted activation curve with a large enough effect in the signal ratio in the repeat runs, not every such curve was filed as active; the % refers to the signal ratio)
Outline: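 HRE-bla ME-180 beta-lactamase reporter cells in medium with 0.5% dialyzed FBS, pre-incubated 5 h then exposed to compounds 17 h at 37C, 5% CO2; reporter induction read with CCF4-AM FRET substrate.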

[4] = qHTS assay to identify small molecule agonists of H2AX - cell viability counter screen (AID 1224847; calls by dose curve; further: top concentration of the series differs between compounds; nearly all actives have a fitted effect of over 30% in size)
Outline: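 After overnight plating of 1000 CHO-K1 cells per well, a 15-concentration compound series was applied for 3 hr at 37C. Luminescence from CellTiter-Glo, read following 30 min at room temperature, reflected cell viability.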

[5] = qHTS assay to identify small molecule antagonists of the estrogen related receptor (ERR) signaling pathway from Tox21 library (AID 1224848); further: nearly all actives have a fitted effect of over 50% in size
Outline: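 Screening used an ERR reporter line supplied by NTP, exposed for 18 h at 37 C to library compounds delivered in DMSO. Signal was luciferase luminescence developed with ONE-Glo at room temperature for 30 min.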

[6] = qHTS assay to identify small molecule agonists of the estrogen related receptor (ERR) signaling pathway from Tox21 library (AID 1224849; calls by dose curve; further: nearly all actives have a fitted effect of over 15% in size); settings: ERR reporter cell line, ONE-Glo luciferase, 18 h; at 92.4 µM (top of the series) unless noted
Outline: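 ERR reporter cells (NTP line) pre-incubated 6 hours at 37 C, then exposed to compounds for 18 hours at 37 C. ONE-Glo luciferase luminescence was read after 30 minutes at room temperature.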

[7] = qHTS RealTime-Glo MT Cell Viability Assay in HepG2 cells - 24 hour (AID 1224867); further: nearly all actives have a fitted effect of over 50% in size
Outline: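 Viability was tracked continuously by NanoLuc luminescence from prosubstrate reduced by living HepG2 cells, at successive time points over 40 h of compound exposure. Cells with reagent were preincubated 5 h at 37 °C before compound addition.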

[8] = qHTS RealTime-Glo MT Cell Viability Assay in HEK293 cells - 32 hour (AID 1224868); further: top concentration of the series differs between compounds; nearly all actives have a fitted effect of over 50% in size
Outline: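 Viability tracked continuously by luminescence as live cells reduce a prosubstrate for NanoLuc; HEK293 cells preincubated 5 h, compound-treated at 37 C, and read at 0, 8, 16, 24, 32 and 40 h.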

[9] = A CellTox Green Cytotoxicity Assay to monitor cytotoxicity in HEK293 cells - 0 hour (AID 1224869); further: nearly all actives have a fitted effect of over 50% in size
Outline: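 HEK293 cells, 600/well, were preincubated 5 hours and then exposed to compounds at 37 C for up to 40 hours. A cell-impermeant cyanine dye staining dead-cell DNA was read by fluorescence at 0, 8, 16, 24, 32 and 40 h time points.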

[10] = qHTS RealTime-Glo MT Cell Viability Assay in HepG2 cells - 40 hour (AID 1224870); further: nearly all actives have a fitted effect of over 50% in size
Outline: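 HepG2 cells mixed with RealTime-Glo MT reagents (NanoLuc plus cell-permeant prosubstrate) were seeded at 600 cells/well, incubated 5 h at 37 C/5% CO2, then pinned with compounds in DMSO; nonlytic luminescence tracked viability during 40 h treatment.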
On the % scale 0 is the no-effect control and ±100 the full control effect.

OC1CCCCC1c1ccccc1 (stereo unspecified)
inactive: Potency [1] | outcome [2] | outcome [3] | Potency [4] | Potency [5] | activity change, positive = activation [6] 0.961% | Potency [7] | Potency [8] | Potency [9] | Potency [10]

CC(=O)CC(C)C
inactive: Potency [1] | outcome [2] | outcome [3] | Potency [4] | Potency [5] | activity change, positive = activation [6] 1.24% | Potency [7] | Potency [8] | Potency [9] | Potency [10]

CCOC(=O)CCC(C)=O
inactive: Potency [1] | outcome [2] | outcome [3] | Potency [4] | Potency [5] | activity change, positive = activation [6] 4.77% | Potency [7] | Potency [8] | Potency [9] | Potency [10]

O=S(O)CO
inactive: Potency [1] | outcome [2] | outcome [3] | Potency [4] | Potency [5] | activity change, positive = activation [6] 4.77% | Potency [7] | Potency [8] | Potency [9]

C=CCCCCCCCCC=O
inactive: Potency [1] | outcome [2] | outcome [3] | Potency [4] | Potency [5] | activity change, positive = activation [6] -2.86% | Potency [7] | Potency [8] | Potency [9] | Potency [10]

CN1CC(=O)NC1=N
inactive: Potency [1] | outcome [2] | outcome [3] | Potency [4] | Potency [5] | activity change, positive = activation [6] 4.02% [at 42.5 µM] | Potency [7] | Potency [8] | Potency [9] | Potency [10]

CCOC(C)(C)C
inactive: Potency [1] | outcome [2] | outcome [3] | Potency [4] | Potency [5] | activity change, positive = activation [6] 3.27% | Potency [7] | Potency [8] | Potency [9] | Potency [10]

N[C@H](C(=O)O)c1ccc(O)cc1
inactive: activity change, negative = cytotoxicity [1] 4.56% [at 15.8 µM] | outcome [2] | activation [3] 0.0786% [at 15.8 µM] | Potency [4] | activity, negative = inhibition [5] 2.86% [at 19 µM] | activity change, positive = activation [6] 1.6% [at 19 µM] | activity change, negative = cytotoxicity [7] -0.341% [at 15.8 µM] | activity change, negative = cytotoxic [8] 3.67% [at 15.8 µM] | cytotoxicity [9] -2.5% [at 15.8 µM] | activity change, negative = cytotoxic [10] 1.99% [at 15.8 µM]

O=C[C@H](O)[C@@H](O)[C@H](O)[C@H](O)CO
inactive: Potency [1] | outcome [2] | outcome [3] | Potency [4] | Potency [5] | activity change, positive = activation [6] 3.09% | Potency [7] | Potency [8] | Potency [9] | Potency [10]

FC1(F)C(F)(F)C(F)(F)C2(F)C(F)(F)C(F)(F)C(F)(F)C(F)(F)C2(F)C1(F)F (stereo unspecified)
inactive: Potency [1] | outcome [2] | outcome [3] | Potency [4] | Potency [5] | activity change, positive = activation [6] 2.28% [at 42.5 µM] | Potency [7] | Potency [8] | Potency [9] | Potency [10]

C=CCS(=O)(=O)O
inactive: Potency [1] | outcome [2] | outcome [3] | Potency [4] | Potency [5] | activity change, positive = activation [6] 4.55% | Potency [7] | Potency [8] | Potency [9]

CC/C=C\CCOC(C)=O
inactive: Potency [1] | outcome [2] | outcome [3] | Potency [4] | Potency [5] | activity change, positive = activation [6] 8.11% | Potency [7] | Potency [8] | Potency [9]

NS(=O)(=O)c1cc(C(=O)NN2C[C@H]3[C@H]4CCC(C4)[C@H]3C2)ccc1Cl
inactive: Potency [1] | outcome [2] | outcome [3] | Potency [4] | activity change, positive = activation [6] -1.11% [at 42.5 µM] | Potency [7] | Potency [8] | Potency [9] | Potency [10]

CCCCCCCCCCCCCCCCC
inactive: Potency [1] | outcome [2] | outcome [3] | Potency [4] | Potency [5] | activity change, positive = activation [6] -0.135% | Potency [7] | Potency [8] | Potency [9] | Potency [10]

OCCCC1CCCCC1
inactive: Potency [1] | outcome [2] | outcome [3] | Potency [4] | Potency [5] | activity change, positive = activation [6] -0.619% | Potency [7] | Potency [9] | Potency [10]

CCO[Si](CCC1CCC2OC2C1)(OCC)OCC (stereo unspecified)
inactive: Potency [1] | outcome [2] | outcome [3] | Potency [4] | Potency [5] | activity change, positive = activation [6] 3.88% | Potency [7] | Potency [9] | Potency [10]

CN(C(=O)c1c(O)c2ccccc2n(C)c1=O)c1ccccc1
inactive: Potency [1] | outcome [2] | outcome [3] | Potency [4] | activity change, positive = activation [6] 0.397% [at 42.5 µM] | Potency [7] | Potency [8] | Potency [9] | Potency [10]

Cc1c(NC(C)C)c(=O)n(-c2ccccc2)n1C
inactive: Potency [1] | outcome [2] | outcome [3] | Potency [4] | Potency [5] | activity change, positive = activation [6] 0.236% [at 42.5 µM] | Potency [7] | Potency [8] | Potency [10]

N=C(N)c1ccc2cc(OC(=O)c3ccc(N=C(N)N)cc3)ccc2c1
inactive: Potency [1] | outcome [2] | outcome [3] | Potency [4] | Potency [5] | activity change, positive = activation [6] 0.274% [at 42.5 µM] | Potency [7] | Potency [8] | Potency [9] | Potency [10]

CCC(C)S (stereo unspecified)
inactive: activity change, negative = cytotoxicity [1] 6.65% [at 2.72 µM] | activation (H2AX phosphorylation) [2] -0.0858% [at 5.45 µM] | activation [3] -1.24% [at 2.67 µM] | activity change, negative = cytotoxicity [4] 4.19% [at 5.43 µM] | activity, negative = inhibition [5] 2.44% [at 3.27 µM] | activity change, positive = activation [6] 2.37% [at 3.27 µM] | activity change, negative = cytotoxicity [7] 1.23% [at 2.72 µM] | activity change, negative = cytotoxic [8] 3.1% [at 2.72 µM] | activity change, negative = cytotoxic [10] 2.53% [at 2.72 µM]

COC(=O)c1cc(C(=O)OC)cc(S(=O)(=O)O)c1
inactive: Potency [1] | outcome [2] | outcome [3] | Potency [4] | Potency [5] | activity change, positive = activation [6] 0.501% | Potency [7] | Potency [8] | Potency [9] | Potency [10]

CC(=O)OC/C=C(\C)CC/C=C(\C)CCC=C(C)C
inactive: Potency [1] | outcome [2] | outcome [3] | Potency [4] | Potency [5] | activity change, positive = activation [6] 1.18% and 2.19% | Potency [7] | Potency [8] | Potency [9] | Potency [10]
